According to PubChem BioAssay (NCI):
The panel holds about 83,000 compounds, 20% with a hit somewhere; the sample as a whole holds those more often.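 Results are percent growth after 48 hours of single-concentration exposure. 100 means growth as in untreated cells, lower positive values show inhibition; negative values down to -100 show cell death.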 Values without a mark were called inactive. Calls of active or inactive are those of the source. Rule for the calls: active = growth percent below 10; inactive = the rest.

Columns and labels:
Assay in all cases: NCI-60 one-dose screen, 48 h (100 = growth as untreated, 0 = no growth, -100 = all killed)
Details in all cases: 10 µM unless noted
HCT-15 colon = test system: HCT-15 colon
HT29 colon = test system: HT29 colon
SNB-75 CNS = test system: SNB-75 CNS
SNB-19 CNS = test system: SNB-19 CNS
U251 CNS = test system: U251 CNS
PC-3 prostate = test system: PC-3 prostate
SK-MEL-5 melanoma = test system: SK-MEL-5 melanoma
UACC-62 melanoma = test system: UACC-62 melanoma
LOX IMVI melanoma = test system: LOX IMVI melanoma
SK-MEL-28 melanoma = test system: SK-MEL-28 melanoma

SMILES | growth (HCT-15 colon) | growth (HT29 colon) | growth (SNB-75 CNS) | growth (SNB-19 CNS) | growth (U251 CNS) | growth (PC-3 prostate) | growth (SK-MEL-5 melanoma) | growth (UACC-62 melanoma) | growth (LOX IMVI melanoma) | growth (SK-MEL-28 melanoma)
O=C1/C(=C/c2ccc(C(F)(F)F)cc2)COc2ccc(O)cc21 | 40.6% | 44.2% | 81.1% | 85.3% | 52.3% | 70.3% | 97.4% | 80.2% | 2.9% (active) | 100%
Oc1c(Cl)cc(Cl)c2ccc(Cn3cc(-c4cccc(C(F)(F)F)c4)nn3)nc12 | 40.5% | 89.2% | 70% | 95.6% | 93.6% | 83.1% | 98.2% | 82.1% | 23.7% | 75.9%
CCNCc1ccc(O)c2ncccc12 | 28% | 95.9% | 31.1% | 24.2% | 17.7% | 23.4% | 6.19% (active) | 25% | 31% | 65.6%
CCN=C1C=CC(=C(c2ccc(N(C)C)cc2)c2ccc(N(C)C)cc2)c2ccccc21 | -7.99% (active) | -18.7% (active) | -17.3% (active) | 14.8% | -3.23% (active) | -4.82% (active) | -95.5% (active) | -38% (active) | -10.8% (active) | -18.5% (active)
NC(=S)N/N=C/c1cn(-c2ccccc2)nc1-c1cc2ccccc2oc1=O | 28.2% | 14.7% | 8.48% (active) | 56.6% | 45.2% | 67.5% | 46.3% | 34.2% | 46.3% | 69.7%
Oc1c(I)cc(-c2nc3ccccc3s2)cc1CN(Cc1ccccn1)Cc1ccccn1 | 22% | 21.3% | 40.1% | 20.9% | 8.16% (active) | 28.3% | -78.3% (active) | 10.5% | 3.14% (active) | 37.5%
Nc1c(C(=O)O)cc(Cl)cc1[N+](=O)[O-] | 104% | 97.7% | 89.8% | 112% | 104% | 80.8% | 103% | 96.4% | 100% | 109%
CC1CN=C(c2cccc(-c3ccc(-c4ccccc4)o3)c2)N1 (stereo not given) | -57.5% (active) | -43.6% (active) | 58.7% | 25.8% | -24.3% (active) | 11.2% | -93.3% (active) | -62.2% (active) | -85.7% (active) | -76.3% (active)
CCn1cc(C(=O)NN=C2CCCCCC2)c(=O)c2ccc(C)nc21 | 86.2% | 99.7% | 76.2% | 88.5% | 94.6% | 82.7% | 87.1% | 73.2% | 95% | 93.8%
COC(=O)C1=Nc2ccc(F)cc2/C1=C\c1sc(Nc2ccc(O)cc2)nc1O | 74.3% | 106% | 33.8% | 45.7% | 46.4% | 52.1% | 60.3% | 34.3% | 64% | 66.1%
O=C(CCCCCCN1CC(=O)N2[C@@H](C3CCCCC3)c3[nH]c4ccccc4c3C[C@H]2C1=O)NO | 115% | 58.9% | 38.1% | 74.6% | 70.2% | 62.7% | 66% | 35.3% | -3.25% (active) | 60.7%
Cn1c(=O)c2c(c3ccccc31)OC(N)=C(C#N)C21C(=O)c2ccccc2C1=O | 96.1% | 102% | 76.8% | 88.2% | 101% | 80.8% | 94.9% | 89.8% | 97.5% | 104%
COC(=O)C1=C(C(=O)Nc2cccnc2)C2OC1(C(Cc1ccccc1)Oc1ccccc1)C1OC21 (stereo not given) | 14.4% | 59.1% | 88.7% | 102% | 101% | 69.6% | 107% | 69.7% | 80.7% | -75.4% (active)
CC(=O)N(Cc1ccccc1)c1nc2ccc(O)c(CN(C)C)c2s1 | 97.8% | 109% | 79.2% | 100% | 96.2% | 90.2% | 99% | 93.7% | 94.1% | 107%
CCCCCCCCn1ccc2cc(NC(=O)Cn3cc(CN4CCC(C)CC4)nn3)ccc21 | -32.2% (active) | -66.9% (active) | 79.1% | -34.8% (active) | -57.6% (active) | 43% | -23% (active) | -77.8% (active) | -85.3% (active) | -86.9% (active)
CCOC(=O)C(=Cc1cccc(C#N)c1)C(=O)OCC | 39% | 20% | 60.2% | 85.1% | 76.1% | 62.8% | 85.8% | 53.4% | -44.1% (active) | 50.3%
CC1=CCC[C@@H]2C1(C)CC[C@H](C)[C@@]2(C)CC1=CC(=O)C(SC(C)(C)C)=CC1=O (stereo not given in full) | 86.4% | 77% | 77.4% | 94.5% | 85% | 56.1% | 78.4% | 67.1% | 74.6% | 94.2%
CCCCCCCCNc1cc2c3c(c1)CCCN3CCC2 | 17.9% | -9.19% (active) | 35.9% | 17.5% | 15.5% | -0.993% (active) | -71.8% (active) | 27.8% | 2.21% (active) | 48.9%
Cc1cc2nc(-c3c(-c4ccc(F)cc4)nc4sccn34)[nH]c2cc1C | 93% | 96.3% | 105% | 96.1% | 95.4% | 90.5% | 86.3% | 89% | 88.8% | 95.2%
Cc1nc2ccccc2c(/C=C/c2ccc(C(F)(F)F)cc2)c1C(=O)/C=C/c1ccccc1 | -49.4% (active) | -29.2% (active) | 31.3% | -66.5% (active) | -84.1% (active) | 12% | -79% (active) | -39.8% (active) | -92.2% (active) | -52.2% (active)
O=C(/C=C/c1ccccc1)Nc1ncc(Cc2ccccc2)s1 | 14.2% | 4.97% (active) | -2.19% (active) | 42.6% | 9.07% (active) | 23.4% | 30.6% | 3.28% (active) | 6.49% (active) | 47%
COc1ccc2c(c1)c(-c1nc(-c3cn(C)c4ncccc34)cs1)cn2CCO | 61.1% | 75.3% | 91.3% | 90.2% | 78.5% | 69.1% | 74.2% | 80.4% | 59.3% | 86%
CC(CN)[C@@H]1CC[C@]2(CO)CC[C@]3(C)[C@H](CC[C@@H]4[C@@]5(C)CCC(N)C(C)(C)[C@@H]5CC[C@]43C)[C@@H]12 (stereo not given in full) | -75.4% (active) | -85.9% (active) | 52.2% | 5.3% (active) | -88.4% (active) | -76.2% (active) | 57.5% | 104% | -72.1% (active) | -39.8% (active)
COc1cc2c3c(n(CCCCNCCCn4c5c(c6cc(OC)c(OC)cc6c4=O)C(=O)c4cc6c(cc4-5)OCO6)c(=O)c2cc1OC)-c1cc2c(cc1C3=O)OCO2 | 99.6% | 93.3% | 91% | 102% | 91.6% | 93% | 102% | 96.8% | 95.2% | 109%
O=C1OCC2=C1C(c1cccc(C(F)(F)F)c1)c1cc3c(cc1N2CCO)OCO3 (stereo not given) | 25.2% | 6.68% (active) | 19% | 30.1% | 21% | 25.9% | 20% | 48.4% | 40.6% | 57.3%
Clc1ccc(-c2cn3ccsc3n2)c(Cl)c1Cl | 89.5% | 105% | 86.4% | 105% | 91% | 93.5% | 79.8% | 67.7% | 80.7% | 120%
COP(=O)(OC)c1nnn(-c2cccc([N+](=O)[O-])c2)c1C | 106% | 105% | 93.6% | 105% | 99.7% | 98.7% | 100% | 99.2% | 96% | 113%
